# Values joined by “and” are separate entries in the source; they are usually repeats but may differ in a detail not shown here. Equal entries are not always repeated. Where a structure was tested more than once in an assay, its records may differ in their call. Active and inactive are the calls of the source. How the source made its calls: active means hit-call score of the fitted dose curve at least 0.9, where 1 is the maximum; inactive means score below 0.9.
# Tests used:
# [1] = ATG_DR4_LXR_CIS: Attagene CIS-FACTORIAL HepG2 Assay for human Liver X Receptor (LXR), DR4 submotif (AID 2282929); conditions: HepG2 Attagene DR4 cis-reporter, mRNA transcription; AC50: actives raise or lower the signal unless noted; outcome: actives raise or lower the signal unless noted
# How it was run: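 Cells were transfected with multiple reporter transcription units, exposed to chemicals for 24 hours, then lysed for RNA. Reporter mRNA induction was measured by RT-PCR with capillary electrophoresis detection and fitted in both directions relative to DMSO.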
# [2] = target: Aryl hydrocarbon receptor (Homo sapiens) (UniProt P35869); assay: ATG_Ahr_CIS: Attagene CIS-FACTORIAL HepG2 Assay for human Aryl Hydrocarbon Receptor (Ahr) (AID 2282930); conditions: HepG2 AhR cis-factorial reporter transcription; actives raise or lower the signal
# Chain of Aryl hydrocarbon receptor (Homo sapiens) (P35869 whole entry, looked up): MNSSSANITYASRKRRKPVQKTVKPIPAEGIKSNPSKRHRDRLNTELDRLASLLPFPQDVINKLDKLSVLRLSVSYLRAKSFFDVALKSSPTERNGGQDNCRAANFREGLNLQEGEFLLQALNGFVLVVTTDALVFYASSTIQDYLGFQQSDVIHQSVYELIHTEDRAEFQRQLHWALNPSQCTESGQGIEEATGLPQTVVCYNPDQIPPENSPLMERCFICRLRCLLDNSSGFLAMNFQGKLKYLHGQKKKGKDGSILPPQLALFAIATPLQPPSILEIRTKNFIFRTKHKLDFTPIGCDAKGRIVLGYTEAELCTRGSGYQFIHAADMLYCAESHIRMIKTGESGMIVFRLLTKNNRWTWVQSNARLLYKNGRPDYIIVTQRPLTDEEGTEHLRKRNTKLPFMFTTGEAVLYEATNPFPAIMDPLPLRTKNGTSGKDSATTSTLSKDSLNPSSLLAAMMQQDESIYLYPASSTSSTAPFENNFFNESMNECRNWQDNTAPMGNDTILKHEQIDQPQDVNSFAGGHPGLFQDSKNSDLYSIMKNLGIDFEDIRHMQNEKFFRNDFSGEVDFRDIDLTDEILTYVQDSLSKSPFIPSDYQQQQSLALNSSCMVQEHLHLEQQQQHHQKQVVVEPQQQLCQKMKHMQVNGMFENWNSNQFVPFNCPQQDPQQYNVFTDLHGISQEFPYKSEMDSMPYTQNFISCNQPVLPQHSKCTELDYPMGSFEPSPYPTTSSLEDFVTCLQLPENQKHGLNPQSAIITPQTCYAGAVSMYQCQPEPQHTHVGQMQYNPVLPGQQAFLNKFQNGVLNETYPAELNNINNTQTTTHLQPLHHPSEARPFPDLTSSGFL
# How it was run: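 HepG2 cells transiently transfected with cis-element-driven multiplexed reporter units; endogenous AhR activity read as reporter mRNA 24 h after dosing, via RT-PCR, 6-FAM labelling, HpaI digestion and capillary electrophoresis. Bidirectional fit relative to DMSO.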
# [3] = ATG_AP_1_CIS: Attagene CIS-FACTORIAL HepG2 Assay for human Activator Protein 1 (AP-1) (AID 2282931); conditions: HepG2 Attagene cis-factorial AP-1 reporter mRNA; actives raise or lower the signal
# How it was run: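 Endogenous transcription-factor activity in human HepG2 liver cells is read through a cis-promoter reporter transcript, sampled 24 h after dosing. Detection uses RT-PCR with capillary electrophoresis; values come from bidirectional fitting relative to DMSO.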
# [4] = ATG_AP_2_CIS: Attagene CIS-FACTORIAL HepG2 Assay for human Activator Protein 2 (AP-2) (AID 2282932); conditions: HepG2 AP-2 cis-reporter, Attagene transcription factor profiling; AC50: actives raise or lower the signal unless noted; outcome: actives raise or lower the signal unless noted
# How it was run: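 Read-out: fluorescent reporter mRNA via RT-PCR and capillary electrophoresis, 24 h post-dose in transiently transfected HepG2. Endogenous factors drive cis-promoter reporters; gain or loss of signal fitted bidirectionally against DMSO.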
# [5] = ATG_BRE_CIS: Attagene CIS-FACTORIAL HepG2 Assay for human Bone Morphogenetic Protein (BMP) Response Element (BRE) (AID 2282933); conditions: HepG2 BMP response element reporter, Attagene transcription factor profiling; actives raise or lower the signal
# How it was run: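 Fluorescence-labelled reporter cDNA fragments, separated by capillary electrophoresis, gave the signal for this component of a 52-readout multiplex. HepG2 cells were transfected, exposed to chemicals for 24 h, and compared with DMSO using bidirectional fitting.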
# [6] = target: Retinoic acid receptor alpha (Homo sapiens) (UniProt P10276); assay: ATG_DR5_RAR_CIS: Attagene CIS-FACTORIAL HepG2 Assay for human Retinoic Acid Receptor Alpha (RARE), DR5 submotif (AID 2282934); conditions: HepG2 Attagene cis-factorial RARE DR5 reporter, mRNA; actives raise or lower the signal
# Chain of Retinoic acid receptor alpha (Homo sapiens) (P10276 whole entry, looked up): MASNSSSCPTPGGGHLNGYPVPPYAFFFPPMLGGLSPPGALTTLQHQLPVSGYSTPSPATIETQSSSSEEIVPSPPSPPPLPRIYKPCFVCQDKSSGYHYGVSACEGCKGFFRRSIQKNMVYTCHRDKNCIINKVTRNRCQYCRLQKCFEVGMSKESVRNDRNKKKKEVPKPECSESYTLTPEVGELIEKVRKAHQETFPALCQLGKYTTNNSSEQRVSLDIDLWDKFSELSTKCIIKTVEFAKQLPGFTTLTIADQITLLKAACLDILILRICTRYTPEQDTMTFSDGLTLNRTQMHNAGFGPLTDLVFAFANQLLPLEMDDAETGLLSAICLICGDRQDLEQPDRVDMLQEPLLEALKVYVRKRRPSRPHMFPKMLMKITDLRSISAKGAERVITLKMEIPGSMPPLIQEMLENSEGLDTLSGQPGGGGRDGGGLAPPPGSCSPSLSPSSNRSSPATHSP
# How it was run: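 HepG2 cells transiently transfected with multiplexed reporter units; DR5 cis-element drives reporter through endogenous transcription factors. After 24 h dosing, reporter mRNA quantified by RT-PCR, fluorescent labeling, HpaI digestion and capillary electrophoresis; bidirectional fitting versus DMSO.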
# [7] = target: Transcription factor E2F1 (Homo sapiens) (UniProt Q01094); assay: ATG_E2F_CIS: Attagene CIS-FACTORIAL HepG2 Assay for human E2F Transcription Factor 1 (AID 2282935); conditions: HepG2 Attagene cis-reporter, E2F reporter RNA transcripts; actives raise or lower the signal
# Chain of Transcription factor E2F1 (Homo sapiens) (Q01094 whole entry, looked up): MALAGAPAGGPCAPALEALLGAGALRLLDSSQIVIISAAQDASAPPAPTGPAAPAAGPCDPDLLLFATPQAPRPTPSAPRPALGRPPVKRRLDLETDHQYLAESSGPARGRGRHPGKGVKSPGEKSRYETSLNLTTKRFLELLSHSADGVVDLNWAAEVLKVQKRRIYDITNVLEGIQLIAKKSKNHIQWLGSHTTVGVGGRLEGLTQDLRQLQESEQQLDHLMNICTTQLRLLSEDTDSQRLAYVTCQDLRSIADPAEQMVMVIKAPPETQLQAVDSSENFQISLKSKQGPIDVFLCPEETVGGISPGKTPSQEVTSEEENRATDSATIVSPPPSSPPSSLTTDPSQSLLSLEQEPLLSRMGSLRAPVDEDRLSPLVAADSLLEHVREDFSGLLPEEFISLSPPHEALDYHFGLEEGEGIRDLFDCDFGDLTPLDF
# How it was run: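 Transient MRTU transfection of HepG2; 24 h compound exposure; RNA → oligo(dT) RT → PCR → FAM label → HpaI cut → CE fluorescence. Gain/loss of signal fit against DMSO.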
# [8] = ATG_E_Box_CIS: Attagene CIS-FACTORIAL HepG2 Assay for human Enhancer Box (E-box) (AID 2282936); conditions: HepG2 E-box cis-reporter transcription, actives raise or lower the signal
# How it was run: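 Transiently transfected HepG2, endogenous TF-driven reporters, 24 h dosing. Readout: RT-PCR plus capillary electrophoresis of fluorescent reporter fragments. Gain or loss of signal fitted bidirectionally against DMSO baseline.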
# [9] = ATG_M_61_CIS: Attagene CIS-FACTORIAL HepG2 Assay for M61 Transcription Factor (Internal Marker) (AID 2282937); conditions: HepG2 Attagene CIS-FACTORIAL M61 internal marker reporter; actives raise or lower the signal
# How it was run: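 Cells were transfected with reporter units under cis-regulatory promoters, treated with chemicals for 24 h, then lysed for RNA. Reporter transcripts were quantified by RT-PCR and capillary electrophoresis, and activity was fitted bidirectionally against DMSO.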
# [10] = ATG_EGR_CIS: Attagene CIS-FACTORIAL HepG2 Assay for human Early Growth Response 1 (EGR1) (AID 2282938); conditions: HepG2 Attagene CIS-FACTORIAL EGR reporter mRNA; actives raise or lower the signal
# How it was run: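 Endogenous TF activity in HepG2 liver cells was gauged through cis-promoter reporter constructs transiently transfected. After 24 h dosing, reporter mRNA was quantified by RT-PCR and capillary electrophoresis, and curves fitted in both directions versus DMSO.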
# [11] = ATG_M_19_CIS: Attagene CIS-FACTORIAL HepG2 Assay for M19 Transcription Factor (Internal Marker) (AID 2282939); conditions: HepG2 Attagene CIS-FACTORIAL M19 internal marker reporter; actives raise or lower the signal
# How it was run: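 HepG2, MRTU transient transfection, 24 h dosing. Total RNA → RT-PCR → 6-FAM primer extension → HpaI digest → CE fluorescence. Bidirectional curve fit, DMSO negative control.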
# [12] = ATG_ERE_CIS: Attagene CIS-FACTORIAL HepG2 Assay for Estrogen Response Element (ERE) (AID 2282940); conditions: HepG2 ERE cis-reporter, Attagene RNA transcript; actives raise or lower the signal
# How it was run: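 After a 24 h chemical treatment, RNA from reporter-transfected HepG2 cells is reverse-transcribed, PCR-amplified and fluorescently labelled. Fragments separated by capillary electrophoresis give reporter signal; DMSO serves as negative control.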
# [13] = ATG_Ets_CIS: Attagene CIS-FACTORIAL HepG2 Assay for human Erythroblast Transformation Specific (ETS) (AID 2282941); conditions: HepG2 ETS cis-reporter transcription; AC50: actives raise or lower the signal unless noted; outcome: actives raise or lower the signal unless noted
# How it was run: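 RT-PCR/capillary electrophoresis fluorescence read-out of reporter mRNA; HepG2 transient multi-reporter transfection; 24 h compound exposure; gain or loss of signal fitted bidirectionally relative to DMSO.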
# [14] = target: Hepatocyte nuclear factor 3-beta (Homo sapiens) (UniProt Q9Y261); assay: ATG_FoxA2_CIS: Attagene CIS-FACTORIAL HepG2 Assay for human Forkhead box A2 (FOXA2) (AID 2282942); conditions: HepG2 cis-reporter transcription factor activity, 24 h; actives raise or lower the signal
# Chain of Hepatocyte nuclear factor 3-beta (Homo sapiens) (Q9Y261 whole entry, looked up): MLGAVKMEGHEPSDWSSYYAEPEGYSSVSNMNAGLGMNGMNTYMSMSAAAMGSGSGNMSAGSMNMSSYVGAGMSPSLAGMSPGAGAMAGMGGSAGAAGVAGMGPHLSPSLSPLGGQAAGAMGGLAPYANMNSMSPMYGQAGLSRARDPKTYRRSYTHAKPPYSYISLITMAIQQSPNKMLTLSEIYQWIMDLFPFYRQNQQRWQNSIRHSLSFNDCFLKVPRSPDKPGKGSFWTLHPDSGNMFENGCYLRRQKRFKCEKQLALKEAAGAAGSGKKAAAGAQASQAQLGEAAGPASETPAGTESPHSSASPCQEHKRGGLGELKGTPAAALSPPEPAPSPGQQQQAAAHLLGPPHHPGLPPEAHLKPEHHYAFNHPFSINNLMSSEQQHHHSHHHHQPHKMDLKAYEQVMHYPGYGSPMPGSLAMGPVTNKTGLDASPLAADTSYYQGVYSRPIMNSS
# How it was run: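 Endogenous transcription factor activity was read in HepG2 cells carrying transiently transfected cis-promoter reporter units. After 24 h dosing, reporter mRNA was quantified by RT-PCR and capillary electrophoresis, and values fitted bidirectionally versus DMSO.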
# [15] = ATG_FoxO_CIS: Attagene CIS-FACTORIAL HepG2 Assay for human Forkhead box O (FoxO) (AID 2282943); conditions: HepG2 Attagene cis-reporter, FoxO element, mRNA; actives raise or lower the signal
# How it was run: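 HepG2 cells transiently transfected with cis-element-driven reporter units report endogenous FoxO activity. After 24 h chemical exposure, reporter mRNA quantified by RT-PCR, fluorescent labeling, HpaI digestion and capillary electrophoresis; bidirectional fit versus DMSO.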
# [16] = ATG_GATA_CIS: Attagene CIS-FACTORIAL HepG2 Assay for human GATA Binding Protein (AID 2282944); conditions: HepG2 GATA cis-element reporter, Attagene multiplex mRNA; actives raise or lower the signal
# How it was run: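 Cells: HepG2, transiently transfected with cis-regulated reporter transcription units. Exposure: 24 h. Detection: RT-PCR plus capillary electrophoresis of FAM-labeled fragments. Analysis: bidirectional, DMSO as baseline.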
# [17] = ATG_GLI_CIS: Attagene CIS-FACTORIAL HepG2 Assay for human Zinc Finger Protein GLI1 (AID 2282945); conditions: HepG2, Attagene cis-factorial reporter mRNA, GLI element; actives raise or lower the signal
# How it was run: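 Transiently transfected HepG2 cells report endogenous transcription factor activity via cis-element-driven reporter units. After 24 h compound exposure, reporter mRNA was measured by RT-PCR with capillary electrophoresis; bidirectional fitting against DMSO baseline.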
# [18] = target: Bile acid receptor (Homo sapiens) (UniProt Q96RI1); assay: ATG_IR1_CIS: Attagene CIS-FACTORIAL HepG2 Assay for human Nuclear Receptor Subfamily 1 Group H Member 4 (NR1H4), IR1 submotif (AID 2282946); conditions: IR1 reporter transcription, actives raise or lower the signal
# Chain of Bile acid receptor (Homo sapiens) (Q96RI1 whole entry, looked up): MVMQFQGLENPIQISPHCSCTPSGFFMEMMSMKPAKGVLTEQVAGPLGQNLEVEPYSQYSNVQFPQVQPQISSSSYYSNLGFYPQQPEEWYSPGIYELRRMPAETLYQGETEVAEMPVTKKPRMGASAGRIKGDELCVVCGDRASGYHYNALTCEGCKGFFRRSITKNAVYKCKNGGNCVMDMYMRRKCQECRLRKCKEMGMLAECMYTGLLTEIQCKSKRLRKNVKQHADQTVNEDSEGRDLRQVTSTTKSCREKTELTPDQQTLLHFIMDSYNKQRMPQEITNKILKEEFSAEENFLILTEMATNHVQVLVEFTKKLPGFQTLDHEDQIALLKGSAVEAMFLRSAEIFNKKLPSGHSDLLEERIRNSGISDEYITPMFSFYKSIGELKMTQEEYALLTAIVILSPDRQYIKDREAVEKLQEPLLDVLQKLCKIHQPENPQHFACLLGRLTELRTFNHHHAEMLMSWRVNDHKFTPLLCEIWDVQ
# How it was run: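 Fluorescence of capillary-separated, HpaI-digested RT-PCR reporter products gave IR1-element mRNA induction in HepG2 cells 24 h after dosing. Endogenous transcription factors drove the cis-regulated reporters; activity was fitted bidirectionally against DMSO.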
# [19] = ATG_GRE_CIS: Attagene CIS-FACTORIAL HepG2 Assay for human Glucocorticoid Response Elements (GRE) (AID 2282947); conditions: HepG2 GRE cis-reporter, Attagene multiplex mRNA; AC50: actives raise or lower the signal unless noted; outcome: actives raise or lower the signal unless noted
# How it was run: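 Read-out: fluorescent reporter-transcript fragments separated by capillary electrophoresis after RT-PCR. Transiently transfected HepG2 cells carrying cis-element-driven reporter units were dosed for 24 h; gain or loss of signal fitted against DMSO control.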
# [20] = ATG_ISRE_CIS: Attagene CIS-FACTORIAL HepG2 Assay for human Interferon Regulatory Factor 1 (IRF1) binding to an Interferon-Stimulated Response Element (ISRE) (AID 2282948); conditions: HepG2 ISRE cis-reporter (Attagene), mRNA transcription readout; actives raise or lower the signal
# How it was run: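 Read-out: fluorescent RT-PCR products resolved by capillary electrophoresis, reporting endogenous transcription factor activity via ISRE-driven reporter mRNA in transfected HepG2 cells dosed for 24 h; gain or loss fitted relative to DMSO.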
smiles,measurement,setting,value
O=C(O)CCC(F)(F)C(F)(F)C(F)(F)C(F)(F)C(F)(F)F,outcome,[1],inactive
same,outcome,[2],inactive
same,outcome,[3],inactive
same,outcome,[4],inactive
same,outcome,[5],inactive
same,outcome,[6],inactive
same,outcome,[7],inactive
same,outcome,[8],inactive
same,outcome,[9],inactive
same,outcome,[10],inactive
same,outcome,[11],inactive
same,outcome,[12],inactive
same,outcome,[13],inactive
same,outcome,[14],inactive
same,outcome,[15],inactive
same,outcome,[16],inactive
same,outcome,[17],inactive
same,outcome,[18],inactive
same,outcome,[19],inactive
same,outcome,[20],inactive
Cc1ccccc1C(OCCN(C)C)c1ccccc1 (configuration not stated),AC50,[1],135 µM (active)
same,outcome,[1],inactive
same,outcome,[2],inactive
same,outcome,[3],inactive
same,outcome,[4],inactive
same,outcome,[5],inactive
same,outcome,[6],inactive
same,outcome,[7],inactive
same,outcome,[8],inactive
same,outcome,[9],inactive
same,outcome,[10],inactive
same,outcome,[11],inactive
same,outcome,[12],inactive
same,outcome,[13],inactive
same,outcome,[14],inactive
same,outcome,[15],inactive
same,outcome,[16],inactive
same,outcome,[17],inactive
same,outcome,[18],inactive
same,outcome,[19],inactive
same,outcome,[20],inactive
CC(C)CCOCCC(C)C,outcome,[1],inactive
same,outcome,[2],inactive
same,outcome,[3],inactive
same,outcome,[4],inactive
same,outcome,[5],inactive
same,outcome,[6],inactive
same,outcome,[7],inactive
same,outcome,[8],inactive
same,outcome,[9],inactive
same,outcome,[10],inactive
same,outcome,[11],inactive
same,AC50,[12],26.8 µM (active)
same,outcome,[13],inactive
same,outcome,[14],inactive
same,outcome,[15],inactive
same,outcome,[16],inactive
same,outcome,[17],inactive
same,outcome,[18],inactive
same,outcome,[19],inactive
same,outcome,[20],inactive
CCCCCCc1ccc(N)cc1,outcome,[1],inactive
same,AC50,[2],45.5 µM (active)
same,outcome,[3],inactive
same,outcome,[4],inactive
same,outcome,[5],inactive
same,outcome,[6],inactive
same,outcome,[7],inactive
same,outcome,[8],inactive
same,outcome,[9],inactive
same,outcome,[10],inactive
same,outcome,[11],inactive
same,AC50,[12],5.06 µM (active)
same,outcome,[13],inactive
same,outcome,[14],inactive
same,outcome,[15],inactive
same,outcome,[16],inactive
same,outcome,[17],inactive
same,outcome,[18],inactive
same,outcome,[19],inactive
same,AC50,[20],26.9 µM (active)
O=C(O)C(F)(F)OC(F)(F)C(F)(F)OC(F)(F)C(F)(F)OC(F)(F)C(F)(F)C(F)(F)C(F)(F)F,AC50,[1],16.6 µM (active) and 21.7 µM (active)
same,outcome,[2],inactive
same,outcome,[3],inactive
same,AC50,[4],93.6 µM (active) and 28.1 µM (active)
same,outcome,[5],inactive
same,outcome,[6],inactive
same,outcome,[7],inactive
same,AC50,[8],89.1 µM (active)
same,outcome,[8],inactive
same,outcome,[9],inactive
same,AC50,[10],19.6 µM (active) and 25.7 µM (active)
same,outcome,[11],inactive
same,outcome,[12],inactive
same,outcome,[13],inactive
same,outcome,[14],inactive
same,outcome,[15],inactive
same,AC50,[16],76.5 µM (active)
same,outcome,[16],inactive
same,outcome,[17],inactive
same,outcome,[18],inactive
same,outcome,[19],inactive
same,AC50,[20],24.6 µM (active) and 26 µM (active)
FC(F)(F)C1(F)C(F)(F)C(F)(F)C(F)(F)C(F)(C(F)(F)F)C1(F)F (configuration not stated),outcome,[1],inactive
same,outcome,[2],inactive
same,outcome,[3],inactive
same,outcome,[4],inactive
same,outcome,[5],inactive
same,outcome,[6],inactive
same,outcome,[7],inactive
same,outcome,[8],inactive
same,outcome,[9],inactive
same,outcome,[10],inactive
same,outcome,[11],inactive
same,outcome,[12],inactive
same,outcome,[13],inactive
same,outcome,[14],inactive
same,outcome,[15],inactive
same,outcome,[16],inactive
same,outcome,[17],inactive
same,outcome,[18],inactive
same,outcome,[20],inactive

# Reference: PubChem BioAssay (EPA / NIEHS)
